Compound activity from PubChem BioAssay.
TDP1 cell CPT: DT40-hTDP1 cell growth loss with CPT | Potency, µM (doses to about 46.2 µM), actives largely listed as inhibitors | 420,000 compounds, 12% hits | chicken DT40 Tdp1-/-;hTDP1 cells + 20 nM CPT, ATP luminescence, 48 h; note: nearly all actives have a fitted effect of over 55% in size
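Chicken DT40 Tdp1-/- cells complemented with human TDP1, 400 cells/well, exposed to compounds plus 20 nM camptothecin for at least 48 h at 37 C; viability read as ATP content by CellTiter-Glo luminescence.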
CtBP-E1A blk: CtBP/E1A binding inhibition | AlphaScreen GST-E1A/His-CtBP binding, 1536-well; hits give low values | activity change, % (concentration not given with the values) | 340,000 compounds, 0.49% hits; in the data active = activity change below about -65%; inconclusive = mostly about -30% to -63%
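Protein mix (5X: 125 nM each GST-E1A, His-CtBP) was incubated with pinned compound 2 h at 37 deg C in dark, in 50 mM Tris pH 8.0 buffer with 300 mM NaCl. Glutathione donor and nickel acceptor beads followed; AlphaScreen signal read after 1 h.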
IL-1B inflam inh: blocks inflammasome-driven IL-1 beta release; 360,000 compounds, 4.7% hits; activity change, % at 57.5 µM; THP-1 LPS/ATP IL-1B secretion, AlphaLISA, 16 h; hits give low values; AID 743279; in the data active = activity change below about -50%; inconclusive = mostly about -30% to -49%
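Secreted IL-1B measured by AlphaLISA bead assay after 16 h compound exposure of THP-1 cells; compounds (final up to 57.5 uM) added 1 h before LPS (250 ng/mL) and ATP (1.25 mM) stimulation; lower signal means less secretion.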
TDP1 cell noCPT: qHTS for Inhibitors of human tyrosyl-DNA phosphodiesterase 1 (TDP1): qHTS in cells in absence of CPT | 420,000 compounds, 15% hits | DT40 Tdp1-/- hTDP1 cells, no CPT, ATP luminescence, 48 h | Potency, µM (titrated, usually from 46.2 µM), hits mostly inhibitors; note: nearly all actives have a fitted effect of over 55% in size
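Compound effects on proliferation are scored in DT40 Tdp1-/-;hTDP1 cells in the absence of CPT. ATP levels (CellTiter-Glo luminescence) are recorded after a ≥48 hr, 37 °C incubation.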
Six1-Eya2 inh: inhibitors of human Six1/Eya2 interaction | Q15475+O00167 | AlphaScreen GST-Six1/His-Eya2 binding, biochemical; hits give low values | activity change, % (concentration not given with the values) | 360,000 compounds, 0.56% hits | AID 651725; in the data active = activity change below about -65%; inconclusive = mostly about -30% to -63%
Target sequence (O00167 whole entry, looked up): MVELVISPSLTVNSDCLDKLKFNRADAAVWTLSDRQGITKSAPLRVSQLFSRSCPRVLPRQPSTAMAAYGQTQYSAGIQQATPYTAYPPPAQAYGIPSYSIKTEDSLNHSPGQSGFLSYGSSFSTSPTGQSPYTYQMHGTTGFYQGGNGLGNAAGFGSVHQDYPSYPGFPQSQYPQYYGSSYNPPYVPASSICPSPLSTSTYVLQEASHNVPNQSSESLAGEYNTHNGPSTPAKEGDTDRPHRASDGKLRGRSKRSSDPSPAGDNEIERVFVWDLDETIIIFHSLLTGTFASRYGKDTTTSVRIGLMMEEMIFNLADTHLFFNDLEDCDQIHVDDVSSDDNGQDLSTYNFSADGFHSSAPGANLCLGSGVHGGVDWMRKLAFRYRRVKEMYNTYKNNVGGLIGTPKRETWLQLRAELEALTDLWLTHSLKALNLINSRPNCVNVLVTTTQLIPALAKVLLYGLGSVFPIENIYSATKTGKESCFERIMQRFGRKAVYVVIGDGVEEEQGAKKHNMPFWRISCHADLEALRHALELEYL
Target sequence (Q15475 whole entry, looked up): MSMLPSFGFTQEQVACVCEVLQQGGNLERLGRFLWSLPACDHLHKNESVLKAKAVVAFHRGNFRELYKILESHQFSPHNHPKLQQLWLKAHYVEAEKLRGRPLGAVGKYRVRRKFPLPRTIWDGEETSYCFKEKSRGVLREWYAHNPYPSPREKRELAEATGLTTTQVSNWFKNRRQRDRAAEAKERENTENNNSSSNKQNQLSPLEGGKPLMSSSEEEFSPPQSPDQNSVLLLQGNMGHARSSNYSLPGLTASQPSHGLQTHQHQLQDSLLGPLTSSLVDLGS
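Homogeneous AlphaScreen proximity assay pairing GST-Six1 with His-tagged Eya2 (added as 5X mix: 250 nM and 500 nM) in 50 mM Tris pH 8.0, 300 mM NaCl, 1 mM TCEP. Glutathione donor and nickel acceptor beads; 1 h, 37 °C, dark.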
TDP1 inh: inhibitors of human tyrosyl-DNA phosphodiesterase TDP1 | Q9NUW8 | recombinant TDP1, AlphaScreen DNA substrate cleavage | Potency, µM (titrated, usually from 130 µM), most hits filed as inhibitors | 350,000 compounds, 0.28% hits | AID 485290; note: nearly all actives have a fitted effect of over 40% in size
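Compounds were preincubated with Tdp1 (1 nM final) for 15 min at room temperature before substrate (15 nM final) started a 5 min reaction; beads (10 ug/ml final) were then added for 10 min before AlphaScreen detection.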
Hits are given with their value; - = inactive; ? = inconclusive; . = no result given. Compounds with a hit are over-represented: about 18% of the library has one in this group of screens. Unless noted, calls come from the whole dose curve; as a rule, active = well fitted curve in the direction sought with a large enough effect; inconclusive = small, poorly fitted or top-dose-only effect, or another doubt; inactive = no such curve, though single readings can be large; an effect the other way counts as inactive or inconclusive.

SMILES | TDP1 cell CPT | CtBP-E1A blk | IL-1B inflam inh | TDP1 cell noCPT | Six1-Eya2 inh | TDP1 inh
COc1cccc(-c2csc(N3CCN(C(=O)C4CCCCC4)CC3)n2)c1 | ? | - | -73.1 | ? | - | -
O=S(=O)(c1cccc(C(F)(F)F)c1)N1CCC(c2nc3ccccc3[nH]2)CC1 | ? | - | - | 23µM | - | -
COc1ccc(N2CCN(CCC(O)c3ccc4ccccc4c3)CC2)cc1 (stereo not drawn) | ? | . | - | ? | ? | .
Cc1cccc(C)c1-n1cccc1/C=C1\SC(=S)N(c2cccc(C(=O)O)c2)C1=O | ? | - | - | - | - | -
Cc1ccc(-c2cc(C(=O)N/N=C/c3ccoc3)c3ccccc3n2)cc1 | ? | - | - | ? | - | -
CN1C(=O)[C@H]2[C@@H](/C=C/c3ccccc3)N3C(=O)CN(Cc4ccccc4)C(=O)[C@@]3(C)[C@H]2C1=O | - | - | - | - | - | .
Fc1ccc(NC(=S)N2CCOCC2)cc1Cl | - | - | - | - | - | -
CCCC[C@@H](CN[C@H](C)CNC)NCC1CCC(C(C)(C)C)CC1 (stereo partly drawn) | 5.8µM | - | -67.0 | 6.51µM | - | .
CCCCNc1ncnc2c1cnn2-c1ccc(Cl)cc1 | 3.66µM | - | - | 4.61µM | - | -
CCOc1ccccc1Nc1cc(C)nc2ccccc12 | 18.4µM | - | - | ? | - | .
CCN1CCN(Cc2ccc(NC(=O)c3cc(NC(=O)c4nccnc4N)cc(OC)c3)cc2C(F)(F)F)CC1 | ? | - | ? | ? | - | -
Cc1cc2oc(C(=O)Nc3ccc(S(=O)(=O)Nc4ncccn4)cc3)cc(=O)c2cc1Cl | - | - | - | - | - | .
CCOC(=O)c1c(C)[nH]c(C)c1C(=O)COc1ncnc2cc([N+](=O)[O-])ccc12 | ? | -69.8 | - | ? | -76.2 | -
C[C@@H]1CCCCO[C@H](CN(C)S(=O)(=O)c2cccs2)[C@@H](C)CN([C@H](C)CO)C(=O)c2cc(NC(=O)C3CCCCC3)ccc2O1 | 18.4µM | - | - | 25.9µM | - | .
Cc1ccc(C)c(NC(=O)Cn2c(=O)n(Cc3nc(C)no3)c(=O)c3cc4c(cc32)OCO4)c1 | ? | . | . | ? | . | -
Cc1cc(C(=O)O)c(CSc2ncn[nH]2)o1 | - | - | - | - | - | -
CCCc1c(C(=O)Nc2cc(C)on2)cnn1-c1ccccc1 | - | - | - | - | - | -
COc1ccc(NC(=O)c2cc3ccc(O)cc3o/c2=N\O)cc1 | 4.1µM | ? | ? | ? | - | .
OC(COc1ccc(Br)cc1)CN1CCOCC1 (stereo not drawn) | - | - | - | - | - | -
O=C(COc1ccc(Cl)cc1)Nc1c(-c2cccs2)nc2ccccn12 | - | - | - | ? | - | -
COc1ccc(Oc2c(C)oc3c(CN4CCOCC4)c(O)ccc3c2=O)cc1 | - | - | - | - | - | -
COc1cc(OC)cc(-c2nc3cc(C)ccc3o2)c1 | ? | - | - | ? | - | -
CC1=CC2=NC(=O)/C(=C\c3cccn3CCOc3ccccc3)C(=N)N2O1 | ? | . | - | ? | - | -
COC(=O)c1ccc(C2Nc3c(C)cc(C)cc3C3C=CCC32)cc1 (stereo not drawn) | ? | . | . | ? | . | -
O=C(Nc1ccc(/C=C/c2nc3ccccc3o2)cc1)c1ccc(F)cc1 | 20.6µM | - | - | ? | - | -
SMILES | TDP1 cell CPT | CtBP-E1A blk | IL-1B inflam inh | TDP1 cell noCPT | Six1-Eya2 inh | TDP1 inh
O=C(C[C@H]1C/C=C\C[C@@H](Cc2ccc(F)cc2)C(=O)O[C@@H](c2ccccc2)CNC1=O)NCCO | - | . | - | ? | - | -
O=C(Nc1ccc(Cl)cn1)C1CCCN(c2ncnc3c2nc2n3CCCCC2)C1 (stereo not drawn) | 21µM | - | - | 21µM | - | -
COc1cccc(OCc2cc(C(=O)NC3CCOCC3)no2)c1 | - | - | - | - | - | -
COc1ccc(NC(=O)N(C)C[C@@H]2OCc3cnnn3CCCC(=O)N([C@H](C)CO)C[C@H]2C)cc1 | - | - | - | ? | - | .
COc1ccccc1C(=O)NCCC(=O)N1CCN(c2ccccc2O)CC1 | - | - | - | - | - | -
Cc1cccc2sc(NC(=O)C3=NN(c4ccccc4)C(=O)CC3)nc12 | - | . | - | ? | - | -
CN(C1CCCCC1)C(CNS(=O)(=O)c1ccc(Cl)cc1)c1ccccc1 (stereo not drawn) | - | - | - | - | - | -
COc1ccc(CN(Cc2ccco2)C(=O)c2ccccc2F)cc1 | 16µM | . | . | 16µM | . | -
Cc1oc2ncn(CC(C)C)c(=O)c2c1C(=O)NC(C)c1ccccc1 (stereo not drawn) | 20.6µM | . | . | 20.6µM | . | -
CCOC(=O)c1csc(NC(=O)COc2ccc(Cl)cc2Cl)n1 | - | - | - | - | - | -
CC(=O)Nc1ccc(C(=O)OCC(=O)c2ccc(S(=O)(=O)N3CCCCC3)cc2)cc1 | - | - | - | ? | - | .
CN(C)c1ccc(N=Nc2nccs2)cc1 | - | ? | - | ? | -83 | .
CCCCn1c(SCC(=O)c2ccc(O)c(O)c2)nc2ccsc2c1=O | 15µM | - | - | 23µM | - | -
CCOCCc1nn2c(=O)cc(COC(=O)COc3ccccc3Cl)nc2s1 | - | . | . | - | . | -
O=C(NCc1ccco1)c1cc(NS(=O)(=O)c2cccc([N+](=O)[O-])c2)ccc1O | - | - | - | - | - | -
Cc1ccc(OCC(=O)OC2=C(C(=O)c3ccccc3)N(C)S(=O)(=O)c3ccccc32)cc1 | ? | . | . | 4.1µM | . | -
OCC1(Cc2ccccc2)CCCN(Cc2ccc(-c3ccco3)cc2)C1 (stereo not drawn) | ? | - | -84 | 23µM | - | -
CCOc1ccc(NC(=O)CSC2=Nc3ccccc3C3=NC(CCC(=O)NCc4ccco4)C(=O)N23)cc1 (stereo not drawn) | ? | . | . | ? | . | -
COc1ccc(C(Nc2ccccn2)c2c(NC(=O)c3ccco3)sc(C)c2C)cc1OC (stereo not drawn) | ? | . | - | ? | - | -
COc1cc(OC)nc(Oc2ccccc2C=O)n1 | ? | - | - | ? | - | .
COCCCNC(=O)C[C@H]1C[C@H](C(=O)N2CCCCC2)[C@@]2(C)c3[nH]c4cc(-c5ccco5)ccc4c3CCN2C1=O | 16µM | - | - | ? | - | -
CCOc1cc(CNCc2ccncc2)cc(Br)c1OCc1ccc(F)cc1 | 10µM | - | -84.1 | 11.2µM | - | -
COc1cc2nc(CN(C)Cc3ccc(Cl)cc3)[nH]c(=O)c2cc1OC | ? | - | - | 26µM | - | -
